Bioassay records: PubChem BioAssay, National Center for Advancing Translational Sciences (NCATS)
TDP1 inh: qHTS Assay for Inhibitors of Tyrosyl-DNA Phosphodiesterase (TDP1); Tyrosyl-DNA phosphodiesterase 1 (Homo sapiens), Q9NUW8; recombinant TDP1, AlphaScreen DNA substrate cleavage; Potency, µM (highest dose often 130 µM), actives largely listed as inhibitors; 350,000 compounds, 0.28% hits; note: nearly all actives have a fitted effect of over 40% in size
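Compounds were preincubated with Tdp1 (1 nM final) for 15 min at room temperature before substrate (15 nM final) started a 5 min reaction; beads (10 ug/ml final) were then added for 10 min before AlphaScreen detection.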
DT40 TDP1 no CPT: qHTS for Inhibitors of human tyrosyl-DNA phosphodiesterase 1 (TDP1): qHTS in cells in absence of CPT | 420,000 compounds, 15% hits | Potency, µM (top dose mostly 46.2 µM), actives largely listed as inhibitors | DT40 Tdp1-/- hTDP1 cells, no CPT, ATP luminescence, 48 h; note: nearly all actives have a fitted effect of over 55% in size
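DT40 Tdp1-/-;hTDP1 cells, no CPT (DMSO vehicle only), 400 cells/well; compounds pin-transferred; ≥48 hr, 37 °C; CellTiter-Glo 30 min RT dark, luminescence read.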
VDR inh: Inhibitors of the vitamin D receptor (VDR): qHTS | Vitamin D3 receptor (Homo sapiens), P11473 | VDR-SRC2-3 peptide fluorescence polarization, 2 h | Potency, µM, usual class: inhibitors | 400,000 compounds, 0.93% hits | AID 504847, 2011
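Two reagent solutions held at 4 deg C in the dark were dispensed, compounds pinned at 23 nl, and the mixture incubated 2 h at room temperature. Read-out: fluorescence polarization of VDR–SRC2-3 peptide binding.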
DT40 TDP1 CPT: qHTS for Inhibitors of human tyrosyl-DNA phosphodiesterase 1 (TDP1): qHTS in cells in presence of CPT. chicken DT40 Tdp1-/-;hTDP1 cells + 20 nM CPT, ATP luminescence, 48 h. Potency, µM (highest dose often 46.2 µM), most hits filed as inhibitors. 420,000 compounds, 12% hits. AID 686979, 2013; note: nearly all actives have a fitted effect of over 55% in size
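Cell growth measured by CellTiter-Glo luminescence after a minimum 48 h, 37 C compound exposure with 20 nM CPT in Tdp1-knockout DT40 cells stably expressing hTDP1, seeded 400/well; qHTS titration format.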
GCN5L2 inh: qHTS Assay for Inhibitors of GCN5L2 | Histone acetyltransferase KAT2A (Homo sapiens), Q92830 | GCN5L2 HAT assay, ThioGlo1 CoA-SH fluorescence | Potency, µM (titrated, usually from 58.9 µM), usual class: inhibitors | 390,000 compounds, 0.21% hits | AID 504327, 2011
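qHTS, 1536-well. 20nM enzyme, pH 7.5 HEPES/EDTA/Tween-20 buffer; 15 min compound preinc., RT. Start: 75uM H3(1-25), 70uM AcCoA, 50uM ThioGlo1. Read Ex340/Em540 at t=0 (autofluorescence flag) and t=20 min.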
PLK1 PBD inh: qHTS for Inhibitors of PLK1-PDB (polo-like kinase 1 - polo-box domain): Primary Screen | Serine/threonine-protein kinase PLK1 (Homo sapiens), P53350 | Plk1 PBD binding of FITC phosphopeptide, fluorescence polarization | Potency, µM, actives largely listed as inhibitors | 360,000 compounds, 2.8% hits | AID 720504, 2013; note: series mostly up to about 57 µM; nearly all actives have a fitted effect of over 65% in size
Numbers stand for hits; ! = not active in a repeat; [ ] = another dose, or the depositor's remark. This is a sample that favours compounds with a hit; in the whole collection about 18% have one here. Calls come from the whole dose curve; as a rule, active = well fitted curve in the direction sought with a large enough effect; inconclusive = small, poorly fitted or top-dose-only effect, or another doubt; inactive = no such curve, though single readings can be large; an effect the other way counts as inactive or inconclusive.

For CC(=O)c1cccc(NC(=O)N2C[C@H]3C[C@@H](C2)c2cccc(=O)n2C3)c1 the results were DT40 TDP1 no CPT inactive, VDR inh inactive, DT40 TDP1 CPT inactive, GCN5L2 inh inconclusive and PLK1 PBD inh inactive.
Screening CCOS(C)(=O)=O returned TDP1 inh inactive, DT40 TDP1 no CPT inactive, VDR inh inactive, DT40 TDP1 CPT inactive, GCN5L2 inh inactive and PLK1 PBD inh inactive.
`c1ccc2c(c1)Sc1ccccc1N2CC1CN2CCC1CC2` (stereo not given) gave TDP1 inh inactive, DT40 TDP1 no CPT 6.7µM, VDR inh inactive, DT40 TDP1 CPT 2.7µM!, GCN5L2 inh inactive and PLK1 PBD inh inactive.
For N#Cc1ccc(CN2CC[C@@]3(CCCN(C(=O)Oc4ccccc4)C3)C2)cc1 the results were DT40 TDP1 no CPT inconclusive, VDR inh inconclusive, DT40 TDP1 CPT inactive and GCN5L2 inh inactive.
Screening Cc1ccc(CCNC(=O)c2cc3cc(S(=O)(=O)N4CCCCC4)ccc3n2C)cc1 returned TDP1 inh inactive, DT40 TDP1 no CPT 2.9µM, VDR inh inactive, DT40 TDP1 CPT 7.3µM and GCN5L2 inh inactive.
CC1=CC(=O)C2=C(C)C[C@@H](O)[C@@H]3[C@@H](OC(=O)[C@H]3C)[C@H]12 was read as TDP1 inh inactive[21 µM], VDR inh inactive and GCN5L2 inh inactive.
For CCS(=O)CCSP(=O)(OC)OC (stereo not given) the results were TDP1 inh inactive, DT40 TDP1 no CPT inactive, VDR inh inconclusive, DT40 TDP1 CPT inactive and GCN5L2 inh inactive.
`COc1cc(-c2nc3ccc(Cl)cn3c2Nc2ccc3c(c2)OCCO3)ccc1O` gave TDP1 inh inactive, DT40 TDP1 no CPT inconclusive, VDR inh inactive, DT40 TDP1 CPT inconclusive and GCN5L2 inh inactive.
Screening NC1(C(=O)O)CCCc2ccc(N(CCCl)CCCl)cc21 (stereo not given) returned DT40 TDP1 no CPT 2.3µM, VDR inh inactive, DT40 TDP1 CPT 1.6µM and PLK1 PBD inh inactive.
`Oc1ccc(C(=C(Cl)Cl)c2ccc(O)cc2)cc1` gave GCN5L2 inh inactive.
c1ccc(CN2CCN(Cc3ccc4ccccc4c3)CC2)cc1 was read as DT40 TDP1 no CPT 16µM, VDR inh inactive, DT40 TDP1 CPT 18µM, GCN5L2 inh inactive and PLK1 PBD inh inactive.
CCCCCCN=C(C)c1c(O)n(Cc2ccccc2)c(=O)[nH]c1=O was read as TDP1 inh inactive, DT40 TDP1 no CPT inconclusive, VDR inh inactive, DT40 TDP1 CPT inactive, GCN5L2 inh inactive and PLK1 PBD inh inactive.
Screening C=C(C)[C@H]1O[C@H]2CC[C@@]3(C)[C@@](O)(CC[C@H]4[C@@H]5OC(C)(C)[C@H]6C[C@@H]7C(=C)Cc8c(Cl)cc9[nH]c(c5c9c8[C@@]76O)[C@@]43C)[C@]23O[C@@H]3[C@H]1O returned TDP1 inh inactive, DT40 TDP1 no CPT 12µM, VDR inh inactive, DT40 TDP1 CPT inconclusive and GCN5L2 inh inactive.
Screening CC(C)Oc1cc(-n2nc(C(C)(C)C)oc2=O)c(Cl)cc1Cl returned TDP1 inh inactive, VDR inh inactive and GCN5L2 inh inactive.
Cc1ccc(C[n+]2c(-c3ccc(C)cc3)cc(-c3ccc(C)cc3)cc2-c2ccc(C)cc2)cc1 was read as TDP1 inh inactive, DT40 TDP1 no CPT 0.58µM, VDR inh inactive, DT40 TDP1 CPT 0.92µM, GCN5L2 inh inactive and PLK1 PBD inh inactive.
CCOC(=O)c1cnc(SCc2ccc(Cl)c(Cl)c2)nc1N1CC1 was read as DT40 TDP1 no CPT 0.82µM, VDR inh inactive, DT40 TDP1 CPT 0.58µM and PLK1 PBD inh inactive.
For Cn1cccc1/C=C1\C(=O)NC(=O)N(Cc2ccco2)C1=O the results were TDP1 inh 17.8µM, DT40 TDP1 no CPT inconclusive, VDR inh inactive, DT40 TDP1 CPT 9.2µM, GCN5L2 inh inactive and PLK1 PBD inh 23.8µM.
